# Test results from the supplement of paper PMC10515830.
# Counter-ions that a name gives are not always drawn.
# Assays:
# Conditions in all cases: 10 µM; exposure time 6 h
# [1] = tested on: Danio rerio larvae (5 dpf); assay: difference in excitability vs DMSO (percentage points); higher = more excitable than DMSO
# Method in brief: (§1)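 Wild-type zebrafish larvae at 5 dpf were kept in 96-well plates and exposed for 6 h to 100 µL egg water holding library compound at a final concentration of 10 µM. From 3 h into exposure, the plates were held at 28.5 ℃ and photographed every 6 s through a 3-h programme of moving lines and 100 ms, 400Hz tones. Each behaviour was scored by Z-LaP Tracker, a DeepLabCut model, and averaged over 48 larvae per compound. Every value gives the compound mean minus the vehicle control mean, in percentage points.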
# [2] = tested on: Danio rerio larvae (5 dpf); assay: difference in startle response vs DMSO (percentage points); higher = stronger startle than DMSO
# Method in brief: as §1
# [3] = tested on: Danio rerio larvae (5 dpf); assay: difference in activity during first hour vs DMSO (percentage points); higher = more activity than DMSO
# Method in brief: as §1
# [4] = tested on: Danio rerio larvae (5 dpf); assay: difference in habituation to acoustic stimuli vs DMSO (percentage points); higher = more habituation than DMSO
# Method in brief: as §1
# [5] = tested on: Danio rerio larvae (5 dpf); assay: difference in combined optomotor response to red, green and blue moving lines vs DMSO (percentage points); higher = stronger optomotor response than DMSO
# Method in brief: as §1
SMILES,difference in excitability [1],difference in startle response [2],difference in activity during first hour [3],difference in habituation to acoustic stimuli [4],difference [5]
NC(=O)Cc1cccc(C(=O)c2ccccc2)c1N [Nepafenac],9.24,1.72,-6.03,4.01,-4.77
NC[C@@H]1O[C@@H](O[C@H]2[C@H](O)[C@@H](O[C@H]3O[C@H](CO)[C@@H](O)[C@H](N)[C@H]3O)[C@H](N)C[C@@H]2N)[C@@H](O)[C@H](O)[C@H]1O [Kanamycin A (sulfate)],8.55,-4.02,4.22,3.45,4.39
C=CC(=O)Nc1cc(Nc2nccc(-c3cn(C)c4ccccc34)n2)c(OC)cc1N(C)CCN(C)C,8.96,-2.41,-13.4,-6.69,2.87
Nc1nc(N)c2nc(-c3ccccc3)c(N)nc2n1 [Triamterene],-0.938,5.79,11.3,-2.13,6.72
CNCc1ccc(-c2[nH]c3cc(F)cc4c3c2CCNC4=O)cc1 [Rucaparib],15.9,5.43,-11,15.7,11
Fc1ccc([C@@H]2CCNC[C@H]2COc2ccc3c(c2)OCO3)cc1 [Paroxetine (hydrochloride)],11,-3.61,-22.3,-3.35,-11.4
COC(=O)C1=C(C)NC(C)=C(C(=O)OCCN(C)Cc2ccccc2)C1c1cccc([N+](=O)[O-])c1 (stereo not given) [Nicardipine (hydrochloride)],7.46,-1.35,14.3,-16.5,-6.14
Nc1ncnc2c1ncn2[C@@H]1O[C@H](CO)[C@@H](O)[C@H]1O [Adenosine],1.75,6.58,10,-5.11,5.99
Cc1c(O)c(=O)ccn1C [Deferiprone],4.23,-1.15,8.16,-1.01,10.8
COc1ccc(CC(C)(C)NC[C@H](O)c2cc(O)cc3c2OCC(=O)N3)cc1 [Olodaterol],10.9,-5.93,11.8,-9.87,3.03
C=C1/C(=C\C=C2/CCC[C@]3(C)[C@@H]([C@H](C)/C=C/[C@H](C)C(C)C)CC[C@@H]23)C[C@@H](O)C[C@@H]1O [1-hydroxy Vitamin D2],1.72,-1.97,2.97,0.874,6.19
CC(=O)OCC(=O)[C@@]12OC(C)(C)O[C@@H]1C[C@H]1[C@@H]3C[C@H](F)C4=CC(=O)C=C[C@]4(C)[C@@]3(F)[C@@H](O)C[C@@]12C [Fluocinonide],0.338,2.99,-1.35,-2.83,0.257
CN1CCC(=C2c3ccccc3CCn3c(C=O)cnc32)CC1 [Alcaftadine],-1.49,3.88,20.6,-3,-2.52
N#C[C@@H]1C[C@@H]2C[C@@H]2N1C(=O)[C@@H](N)C12CC3CC(CC(O)(C3)C1)C2 [Saxagliptin (hydrochloride)],4.61,-1.75,11.5,5.75,2.16
COC(=O)CCc1ccc(OCC(O)CNC(C)C)cc1 (stereo not given) [Esmolol (hydrochloride)],-2.69,4.98,5.19,-2.83,10.6
CC[C@H](Nc1ncnc2[nH]cnc12)c1nc2cccc(F)c2c(=O)n1-c1ccccc1,5.3,1.19,-0.052,-0.933,2.36
CCC(C)n1ncn(-c2ccc(N3CCN(c4ccc(OCC5COC(Cn6cncn6)(c6ccc(Cl)cc6Cl)O5)cc4)CC3)cc2)c1=O (stereo not given) [Itraconazole],15.4,-0.629,-2.15,-5.43,4.73
COc1ccc([C@@H]2Sc3ccccc3N(CCN(C)C)C(=O)[C@@H]2OC(C)=O)cc1 [Diltiazem (hydrochloride)],8.73,-1.93,11.2,-8.44,1.27
CNS(=O)(=O)Cc1ccc2[nH]cc(CCN(C)C)c2c1 [Sumatriptan (succinate)],7.61,3.38,-12.9,5.35,-4.54
C=CC(=O)N1CCC[C@@H](n2nc(-c3ccc(Oc4ccccc4)cc3)c3c(N)ncnc32)C1 [Ibrutinib],14.1,0.877,-6.73,-6.76,9.38
Cc1ccc(Cl)c(Nc2ccccc2C(=O)O)c1Cl [Meclofenamate (sodium salt)],11.1,12.4,-18,-13.1,-19.7
CC[C@H]1OC(=O)[C@H](C)[C@@H](O[C@H]2C[C@@](C)(OC)[C@@H](O)[C@H](C)O2)[C@H](C)[C@@H](O[C@@H]2O[C@H](C)C[C@H](N(C)C)[C@H]2O)[C@](C)(O)C[C@@H](C)CN(C)[C@H](C)[C@@H](O)[C@]1(C)O [Azithromycin],19.6,2.02,-4.37,-3.98,-0.0441
OCCN(CCO)c1nc(N2CCCCC2)c2nc(N(CCO)CCO)nc(N3CCCCC3)c2n1 [Dipyridamole],1.25,3.31,10.2,-3.82,6.89
CC1(C)O[C@@H]2[C@@H](CO[C@@]3(COS(N)(=O)=O)OC(C)(C)O[C@@H]23)O1 [Topiramate],-2.77,10.8,-1.72,1.75,-0.45
Cc1ccc(=O)n(-c2ccccc2)c1 [Pirfenidone],-2.03,3.37,0.0618,2.62,8.23

SMILES,difference in excitability [1],difference in startle response [2],difference in activity during first hour [3],difference in habituation to acoustic stimuli [4],difference [5]
CC(=O)Oc1c(C)cc(OCC(O)CNC(C)C)c(C)c1C (stereo not given) [Metipranolol (hydrochloride)],1.28,4.21,-3.92,5.42,0.513
CCCc1nn(C)c2c(=O)[nH]c(-c3cc(S(=O)(=O)N4CCN(C)CC4)ccc3OCC)nc12 [Sildenafil Citrate],4.08,-0.935,-7.02,-0.835,5.26
CCCc1c2oc(C(=O)O)cc(=O)c2cc2c(=O)cc(C(=O)O)n(CC)c12 [Nedocromil (sodium salt)],-1.27,3.78,-6.98,7.47,-2.49
CC(C)[N+](C)(CCOC(=O)C1c2ccccc2Oc2ccccc21)C(C)C [Propantheline (bromide)],4.4,5.21,4.15,4.81,5.08
Cn1nnc2c(C(N)=O)ncn2c1=O [Temozolomide],-3.41,0.671,-3.71,1.66,5.77
CN[C@H]1CC[C@@H](c2ccc(Cl)c(Cl)c2)c2ccccc21 [Sertraline (hydrochloride)],8.65,9.23,-22.3,-4.17,-15.1
CC(C)(C)C(O)/C=C/c1ccc2c(c1)OCO2 (stereo not given) [Stiripentol],-5.22,0.0472,3.85,-4.89,7.37
Nc1ccc(O)c(C(=O)O)c1 [5-Aminosalicylic Acid],2.98,0.822,3.09,1.77,-0.0944
Oc1ncnc2[nH]ncc12 [Allopurinol],0.512,-2.34,-0.131,0.54,1.46
CC1Cc2ccccc2N1NC(=O)c1ccc(Cl)c(S(N)(=O)=O)c1 (stereo not given) [Indapamide],4.58,1.23,7.09,-1.64,1.06
CCOc1cc([C@@H](CS(C)(=O)=O)N2C(=O)c3cccc(NC(C)=O)c3C2=O)ccc1OC [Apremilast],0.408,3.1,-6.82,-0.561,-3.01
c1cc(CN2CCCNCCNCCCNCC2)ccc1CN1CCCNCCNCCCNCC1 [Plerixafor (hydrochloride hydrate)],11.6,-7.66,-16,-5.73,-15.1
Cc1nnc(C(C)C)n1C1C[C@H]2CC[C@@H](C1)N2CC[C@H](NC(=O)C1CCC(F)(F)CC1)c1ccccc1 (stereo in doubt) [Maraviroc],11.9,-3.97,5.94,-1.89,4.5
Nc1cc(Cl)c(N=C2NCCN2)c(Cl)c1 [Apraclonidine (hydrochloride)],8.82,7.97,-13.7,-0.961,-2.54
CO/N=C1\CN(c2nc3c(cc2F)c(=O)c(C(=O)O)cn3C2CC2)CC1CN (stereo not given) [Gemifloxacin (mesylate)],7.63,9.12,11,-1.77,2.04
CO[C@@]1(NC(=O)C2SC(=C(C(N)=O)C(=O)O)S2)C(=O)N2C(C(=O)O)=C(CSc3nnnn3C)CS[C@@H]21 (stereo not given in full) [Cefotetan (sodium salt)],-4.63,4.7,10.3,7.15,-1.08
CCCc1cc(=O)[nH]c(=S)[nH]1 [Propylthiouracil],7.08,1.86,3.37,-0.81,1.84
O=C(O)c1ccc(-n2nc(-c3ccccc3O)nc2-c2ccccc2O)cc1 [Deferasirox],1.98,-2.31,17.7,2.04,5.07
CN(C)CCC(c1ccc(Br)cc1)c1ccccn1 (stereo not given) [Brompheniramine (maleate)],4.19,-2.92,-11.7,-3.69,7.28
CC(=O)Nc1nnc(S(N)(=O)=O)s1 [Acetazolamide],-5.01,8.72,14.2,6.2,3.65
CNC[C@H](O)c1ccc(O)c(O)c1 (racemic) [(±)-Epinephrine (hydrochloride)],-0.953,-6,37.7,-7.58,4.53
CC(=O)[C@@]1(O)CC[C@H]2[C@@H]3C[C@H](C)C4=CC(=O)C=C[C@]4(C)[C@@]3(F)[C@@H](O)C[C@@]21C [Fluorometholone],5.46,1.23,-2.26,4.02,1.57
CCN(CC)CC#CCOC(=O)C(O)(c1ccccc1)C1CCCCC1 (stereo not given) [Oxybutynin (hydrochloride)],-4.54,8.08,-11.4,-8.53,-10.5
C[C@H](CCC(=O)O)[C@H]1CC[C@H]2[C@@H]3CC[C@@H]4C[C@H](O)CC[C@]4(C)[C@H]3C[C@H](O)[C@]12C [Deoxycholic Acid],13.1,-0.179,23.8,3.17,0.759
